Results taken from PubChem BioAssay (EPA / NIEHS).
Several values for one entry are separate records, joined by “and”; a condition that tells them apart may be missing. Equal entries are not always repeated. More than one record can exist for a structure, and the calls need not agree. Activity calls are given as the source filed them. Rule for the calls: active = hit-call score of the fitted dose curve at least 0.9, where 1 is the maximum; inactive = score below 0.9.

Key:
Conditions in all cases: mRNA level, 48 h; actives raise or lower the signal
Caspase-3 (Homo sapiens) = Caspase-3 (Homo sapiens) (UniProt P42574); test: LTEA_HepaRG_CASP3: Life Technologies and Expression Analysis (LTEA) Assay for cysteine-aspartic acid protease (CASP3) using HepaRG (AID 2283477)
Summary of the method: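 HepaRG, 48 h exposure, 8 conc. (top 100 uM, half-log steps, duplicate), 0.5% DMSO vehicle; qRT-PCR of CASP3 transcript, housekeeping-normalised (ACTB/GAPDH/POLR2A); bidirectional curve fit vs DMSO baseline.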

[1] = read-out: Cytochrome P450 (CYP24A1), CYP24A1 (gene 1591); test: LTEA_HepaRG_CYP24A1: Life Technologies and Expression Analysis (LTEA) Assay for Cytochrome P450 (CYP24A1) using HepaRG (AID 2283478)
Summary of the method: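 qRT-PCR read-out: CYP24A1 transcript levels normalized to three housekeeping genes, bidirectional curve fits against 0.5% DMSO baseline. Human HepaRG cells treated 48 h with chemicals at eight concentrations from 100 uM in half-log steps.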

[2] = read-out: Cytochrome P450 (CYP1A2), CYP1A2 (gene 1544); test: LTEA_HepaRG_CYP1A2: Life Technologies and Expression Analysis (LTEA) Assay for Cytochrome P450 (CYP1A2) using HepaRG (AID 2283479)
Summary of the method: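 HepaRG, 48 h exposure, top 100 uM, half-log 8-pt, 0.5% DMSO vehicle, duplicates. Readout: TaqMan qRT-PCR of CYP1A2 mRNA, housekeeping-normalized (ACTB/GAPDH/POLR2A). Gain/loss fit relative to DMSO baseline.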

[3] = read-out: cysteine-aspartic acid protease (CASP8), CASP8 (gene 841); test: LTEA_HepaRG_CASP8: Life Technologies and Expression Analysis (LTEA) Assay for cysteine-aspartic acid protease (CASP8) using HepaRG (AID 2283480)
Summary of the method: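 qRT-PCR readout of CASP8 mRNA, normalized to three housekeeping genes, after 48 h chemical exposure of HepaRG cells; 8-point half-log series, top 100 uM, 0.5% DMSO vehicle. Bidirectional curve fitting against DMSO baseline.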

[4] = read-out: Cytochrome P450 (CYP2B6), CYP2B6 (gene 1555); test: LTEA_HepaRG_CYP2B6: Life Technologies and Expression Analysis (LTEA) Assay for Cytochrome P450 (CYP2B6) using HepaRG (AID 2283481)
Summary of the method: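 Read-out is CYP2B6 mRNA by TaqMan qRT-PCR, normalized to three housekeeping genes and fitted bidirectionally against 0.5% DMSO baseline. Human HepaRG cells received test chemicals for 48 h, top concentration 100 uM, half-log dilutions.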

[5] = read-out: Cytochrome P450 2C19 (Homo sapiens) (UniProt P33261); test: LTEA_HepaRG_CYP2C19: Life Technologies and Expression Analysis (LTEA) Assay for CYP2C19 using HepaRG (AID 2283482)
Summary of the method: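 HepaRG, 48 h chemical exposure, 8-pt half-log series from 100 uM in 0.5% DMSO, duplicates. Readout: CYP2C19 mRNA by TaqMan qRT-PCR, housekeeping-normalized. Bidirectional fit vs DMSO baseline; phenobarbital 1mM as induction control.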

CYP2C8 (gene 1558) = test: LTEA_HepaRG_CYP2C8: Life Technologies and Expression Analysis (LTEA) Assay for CYP2C8 using HepaRG (AID 2283483)
Summary of the method: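 HepaRG (human liver line), 48 h chemical exposure, 8-pt half-log series from 100 uM, 0.5% DMSO vehicle. Readout: CYP2C8 transcript by qRT-PCR, housekeeping-normalized. Bidirectional fit vs DMSO baseline.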

CYP2E1 (gene 1571) = test: LTEA_HepaRG_CYP2E1: Life Technologies and Expression Analysis (LTEA) Assay for CYP2E1 using HepaRG (AID 2283485)
Summary of the method: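 CYP2E1 transcript measured by Fluidigm qRT-PCR against three housekeeping genes in human HepaRG cells treated 48 h (top 100 uM, half-log steps, 0.5% DMSO vehicle). Gain or loss fitted relative to DMSO baseline.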

CYP4A11 (gene 1579) = test: LTEA_HepaRG_CYP4A11: Life Technologies and Expression Analysis (LTEA) Assay for CYP4A11 using HepaRG (AID 2283486)
Summary of the method: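 CYP4A11 transcript levels were quantified by TaqMan qRT-PCR after HepaRG human liver cells were treated for 48 hours with test chemicals (top 100 uM, half-log dilutions, 0.5% DMSO). Gain or loss of signal was fitted relative to DMSO.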

CYP2C9 (gene 1559) = test: LTEA_HepaRG_CYP2C9: Life Technologies and Expression Analysis (LTEA) Assay for CYP2C9 using HepaRG (AID 2283484)
Summary of the method: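 HepaRG, 48 h dosing, 8-pt half-log series, top 100 uM, 0.5% DMSO vehicle. Read-out: CYP2C9 transcript by TaqMan qRT-PCR, housekeeping-normalized (ACTB/GAPDH/POLR2A). Gain or loss fitted vs DMSO baseline.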

Measured: AC50

Chain of Caspase-3 (Homo sapiens) (P42574 whole entry, looked up): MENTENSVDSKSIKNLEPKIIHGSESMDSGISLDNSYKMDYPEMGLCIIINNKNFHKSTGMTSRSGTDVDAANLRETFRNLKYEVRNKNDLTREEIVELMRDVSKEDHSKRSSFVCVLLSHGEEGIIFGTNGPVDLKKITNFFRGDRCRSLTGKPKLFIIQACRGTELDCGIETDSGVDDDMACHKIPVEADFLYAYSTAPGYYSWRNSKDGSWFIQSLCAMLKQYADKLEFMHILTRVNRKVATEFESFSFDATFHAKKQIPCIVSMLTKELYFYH
Chain of Cytochrome P450 2C19 (Homo sapiens) (P33261 whole entry, looked up): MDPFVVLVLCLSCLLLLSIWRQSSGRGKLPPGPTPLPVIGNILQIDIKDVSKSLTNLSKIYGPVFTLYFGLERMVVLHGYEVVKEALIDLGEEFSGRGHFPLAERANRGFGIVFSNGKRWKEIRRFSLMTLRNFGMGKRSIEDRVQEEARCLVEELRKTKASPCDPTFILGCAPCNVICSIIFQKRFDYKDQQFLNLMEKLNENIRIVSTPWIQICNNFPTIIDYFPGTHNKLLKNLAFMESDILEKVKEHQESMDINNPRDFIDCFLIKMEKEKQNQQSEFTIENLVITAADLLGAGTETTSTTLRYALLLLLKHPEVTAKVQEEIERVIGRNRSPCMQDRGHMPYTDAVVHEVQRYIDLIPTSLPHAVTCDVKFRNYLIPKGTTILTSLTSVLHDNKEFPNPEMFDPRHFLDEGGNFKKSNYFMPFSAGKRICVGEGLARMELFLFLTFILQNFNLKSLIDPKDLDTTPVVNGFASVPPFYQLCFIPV

CCCCOC(=O)[C@@H](C)Oc1ccc(Oc2ccc(C(F)(F)F)cn2)cc1
active: CYP2E1 (gene 1571) 17 µM
not listed: CYP2C9 (gene 1559)
inactive: all other assays above

CSC(=O)c1cccc2nnsc12
not listed: CYP2C9 (gene 1559)
inactive: all other assays above

CCOC(=O)C(C)Oc1ccc(Oc2nc3ccc(Cl)cc3o2)cc1 (stereo not given)
active: [4] 3.22 µM | [5] 14 µM | CYP2E1 (gene 1571) 35.6 µM
not listed: CYP2C9 (gene 1559)
inactive: all other assays above

CC(C)(c1ccc(O)cc1)c1ccc(O)cc1
inactive: Caspase-3 (Homo sapiens) | [1] | [3] | [5] | CYP2C8 (gene 1558) | CYP2E1 (gene 1571) | CYP4A11 (gene 1579)
active: [2] 50 µM | [4] 50 µM and 31.1 µM and 64.4 µM | [5] 37.1 µM

C#CCOC(=O)[C@@H](C)Oc1ccc(Oc2ncc(Cl)cc2F)cc1
active: CYP4A11 (gene 1579) 19 µM
inactive: all other assays above

CCN(Cc1c(F)cccc1Cl)c1c([N+](=O)[O-])cc(C(F)(F)F)cc1[N+](=O)[O-]
active: [2] 13.3 µM | [4] 12.7 µM | [5] 12.9 µM | CYP2E1 (gene 1571) 40.9 µM | CYP4A11 (gene 1579) 36.3 µM
inactive: Caspase-3 (Homo sapiens) | [1] | [3] | CYP2C8 (gene 1558) | CYP2C9 (gene 1559)

CCCCOCCOCCOCc1cc2c(cc1CCC)OCO2
inactive: Caspase-3 (Homo sapiens) | [1] | [3] | CYP4A11 (gene 1579)
active: [2] 16.5 µM | [4] 2.28 µM | [5] 5.73 µM | CYP2C8 (gene 1558) 4.61 µM | CYP2E1 (gene 1571) 14 µM

CCC(C)OC(=O)N1CCCCC1CCO (stereo not given)
active: [4] 35 µM | [5] 50 µM | CYP2C9 (gene 1559) 4.74 µM
inactive: all other assays above

CCCN(CCC)c1c([N+](=O)[O-])cc(C(F)(F)F)c(N)c1[N+](=O)[O-]
active: [4] 3.15 µM | [5] 5.41 µM | CYP2E1 (gene 1571) 16.2 µM | CYP4A11 (gene 1579) 28.9 µM
not listed: CYP2C9 (gene 1559)
inactive: all other assays above

COCCO
not listed: CYP2C9 (gene 1559)
inactive: all other assays above

S=C([S-])NCCNC(=S)[S-].[Mn+2]
inactive: [1]
active: Caspase-3 (Homo sapiens) 594 nM | [2] 0.654 µM | [3] 3.99 µM | [4] 2.35 µM | [5] 4.61 µM | CYP2C8 (gene 1558) 2.31 µM | CYP2E1 (gene 1571) 3.82 µM | CYP4A11 (gene 1579) 3.33 µM

CC1(C)C(C=C(Cl)Cl)C1C(=O)OCc1cccc(Oc2ccccc2)c1 (stereo not given)
active: [2] 11 µM | [4] 12 µM | CYP2E1 (gene 1571) 26.2 µM
not listed: CYP2C9 (gene 1559)
inactive: all other assays above

C[C@]12CC[C@@H]3c4ccc(O)cc4C[C@@H](CCCCCCCCCS(=O)CCCC(F)(F)C(F)(F)F)[C@H]3[C@@H]1CC[C@@H]2O (stereo not given in full)
active: [4] 29.9 µM | [5] 26 µM | CYP2C8 (gene 1558) 32.6 µM | CYP2E1 (gene 1571) 20.2 µM | CYP4A11 (gene 1579) 30.9 µM
inactive: Caspase-3 (Homo sapiens) | [1] | [2] | [3]

CCCCCCC(C)OC(=O)COc1nc(F)c(Cl)c(N)c1Cl (stereo not given)
active: [4] 50 µM
not listed: CYP2C9 (gene 1559)
inactive: all other assays above

CCNc1nc(N)nc(Cl)n1
active: [4] 6.87 µM | [5] 6.65 µM | CYP2E1 (gene 1571) 50 µM
inactive: all other assays above

c1ccc2[nH]c(-c3cscn3)nc2c1
active: [2] 23.6 µM | [4] 16.5 µM | [5] 28.6 µM | CYP2E1 (gene 1571) 50 µM
inactive: all other assays above

COC(=O)c1ccccc1C(=O)O
inactive: all assays above

CCCOC(=O)NCCCN(C)C
not listed: CYP2C9 (gene 1559)
inactive: all other assays above

CCCCC(CC)COC(=O)c1ccccc1C(=O)O (stereo not given)
active: [4] 29.1 µM | CYP2E1 (gene 1571) 76.7 µM | CYP4A11 (gene 1579) 50.8 µM
not listed: CYP2C9 (gene 1559)
inactive: all other assays above

CCCCOC(=O)C(C)Oc1ccc(Oc2ccc(C(F)(F)F)cn2)cc1 (stereo not given)
not listed: CYP2C9 (gene 1559)
inactive: all other assays above

COC(=O)c1ccc(I)cc1S(=O)(=O)NC(=O)Nc1nc(C)nc(OC)n1
active: [2] 50 µM
inactive: all other assays above

S=C(S)NCCNC(=S)S.[Mn+2].[S-]C([S-])=NCCN=C([S-])[S-].[Zn+2]
inactive: Caspase-3 (Homo sapiens) | [1]
active: Caspase-3 (Homo sapiens) 501 nM and 990 nM | [2] 502 nM and 444 nM and 615 nM | [3] 1.18 µM and 2.18 µM and 1.55 µM | [4] 1.05 µM and 1.1 µM and 1.15 µM | [5] 1.4 µM and 1.55 µM | CYP2C8 (gene 1558) 1.13 µM and 1.15 µM and 1.5 µM | CYP2E1 (gene 1571) 1.21 µM and 1.4 µM and 1.62 µM | CYP4A11 (gene 1579) 1.38 µM and 1.51 µM and 1.36 µM

CCCN(CCC)C(=O)SCC
active: [4] 11.4 µM
not listed: CYP2C9 (gene 1559)
inactive: all other assays above

CCOC(=O)NCCOc1ccc(Oc2ccccc2)cc1
inactive: Caspase-3 (Homo sapiens) | [1] | [3]
active: [2] 84.5 µM | [4] 81.4 µM | [5] 81.6 µM | CYP2C8 (gene 1558) 81.1 µM | CYP2C9 (gene 1559) 80 µM | CYP2E1 (gene 1571) 83.8 µM | CYP4A11 (gene 1579) 84.1 µM

COc1c(Cl)ccc(Cl)c1C(=O)O
not listed: CYP2C9 (gene 1559)
inactive: all other assays above

CC(=O)[C@H]1CC[C@H]2[C@@H]3CCC4=CC(=O)CC[C@]4(C)[C@H]3CC[C@]12C
inactive: Caspase-3 (Homo sapiens) | [1]
active: [2] 25.4 µM | [3] 82.2 µM | [4] 32.6 µM | [5] 39.6 µM | CYP2C8 (gene 1558) 37.2 µM | CYP2C9 (gene 1559) 38.5 µM | CYP2E1 (gene 1571) 25.7 µM | CYP4A11 (gene 1579) 31.1 µM
